Measurements taken from PubChem BioAssay (Tox21).
Several values for one entry are separate records, joined by “and”; a condition that tells them apart may be missing. Equal entries are not always repeated. Inconclusive results are not listed. Where a call stands in place of a potency, no number is given. More than one record can exist for a structure, and the calls need not agree. Activity calls are given as the source filed them. Unless noted, the call rests on the fitted dose curve.

Tests used:
[1] = Nuclear factor erythroid 2-related factor 2/antioxidant responsive element (Nrf2/ARE) small molecule agonists: qHTS cell viability counter screen in human keratinocytes (AID 1919968; active means well fitted curve in the direction sought with a large enough effect in the repeat runs; an effect the other way counts as inactive or inconclusive; further: nearly all actives have a fitted effect of over 55% in size; further: potency means the concentration at half of the fitted maximal effect)
Procedure, shortened: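 Cytotoxicity was multiplexed with the Nrf2/ARE luciferase assay in the same wells. Stably transfected HaCaT keratinocytes were treated with test compounds for 23 h at 37 C. Cell viability was then measured by CellTiter-Fluor fluorescence.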

[2] = Nuclear factor erythroid 2-related factor 2/antioxidant responsive element (Nrf2/ARE) small molecule agonists: luciferase reporter gene qHTS assay in human keratinocytes (AID 1919969); further: nearly all actives have a fitted effect of over 35% in size; further: potency means the concentration at half of the fitted maximal effect
[3] = molecular target: Gonadotropin-releasing hormone receptor (Homo sapiens) (UniProt P30968); assay: Human gonadotropin-releasing hormone receptor (GnRHR) small molecule agonists, calcium flux assay in GnRHR-HEK293 cells (AID 1920063); further: nearly all actives have a fitted effect of over 35% in size
Procedure, shortened: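 Agonist activity was measured as intracellular calcium flux in HEK293 cells engineered to stably express human GnRHR. After dye loading for 1 hour at 37 C, compounds in DMSO were added and fluorescence was followed for 3 minutes.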

[4] = molecular target: KiSS-1 receptor (Homo sapiens) (UniProt Q969F8); assay: Human kisspeptin (KISS1R) small molecule agonists, calcium flux assay in KISS1R-HEK293 cells (AID 1920064; active means well fitted curve in the direction sought with a large enough effect in the repeat runs; an effect the other way counts as inactive or inconclusive)
Procedure, shortened: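 Agonist activity is monitored as intracellular calcium rise in engineered HEK293 cells carrying human KISS1R. Cells are dye-loaded for 1 h at 37 C before compound addition, and fluorescence is recorded for 3 min.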

[5] = G protein-coupled receptor (GPCR) small molecule agonists, calcium flux assay: HEK293 wild type cell line counter screen (AID 1920065)
Procedure, shortened: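 Seed cells, incubate 18 h (37 C, 5% CO2); add calcium dye, 1 h at 37 C; pin-transfer compounds, ATP control or DMSO; read fluorescence 480/540 nm each second for 3 min.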

[6] = p53 small molecule agonists, cell-based qHTS assay with human liver microsomes (AID 1963577);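 further: p53 response element beta-lactamase reporter cells with liver microsomes plus NADPH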
Procedure, shortened: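 Reporter activation was measured by LiveBLAzer fluorescence intensity in p53RE-bla cells, which had been exposed to compounds for 16 h at 37 C alongside 0.5 mg/mL human liver microsomes and 0.5 mg/mL NADPH (final concentrations).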

[7] = p53 small molecule agonists, cell-based qHTS assay with rat liver microsomes (AID 1963578)
Procedure, shortened: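 Compound in DMSO added to p53RE-bla cells 5 h post-plating; rat microsomes/NADPH 0.5 mg/mL final; 16 h, 37 C; LiveBLAzer 2 h RT.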

[8] = p53 small molecule agonists, cell-based qHTS assay with human liver microsomes: qHTS cell viability counter screen (AID 1963579); further: nearly all actives have a fitted effect of over 45% in size; further: potency means the concentration at half of the fitted maximal effect
Procedure, shortened: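 HLM-supplemented (0.5 mg/mL final) and NADPH-supplemented (0.5 mg/mL final) p53RE-bla cultures, 4,000 cells per well, were dosed with compounds in DMSO for 16 h at 37 C; luminescent ATP detection (CellTiter-Glo, 30 min, room temperature) quantified surviving cells.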

[9] = p53 small molecule agonists, cell-based qHTS assay (AID 1963582; active means well fitted activation curve with a large enough effect in the signal ratio in the repeat runs, not every such curve was filed as active; the % refers to the signal ratio; further: potency means the concentration at half of the fitted maximal effect)
Procedure, shortened: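 Cells carrying a p53-responsive bla reporter are treated with test compounds for 16 h at 37 C; beta-lactamase activity is then detected with LiveBLAzer B/G FRET substrate after 2 h at room temperature.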

[10] = molecular target: 5-hydroxytryptamine receptor 2A (Homo sapiens) (UniProt P28223); assay: 5-hydroxytryptamine receptor 2A (HTR2A) small molecule antagonists, cell-based qHTS assay (AID 1963586); further: nearly all actives have a fitted effect of over 45% in size
Procedure, shortened: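 CHO cells stably expressing human HTR2A were plated for 18 h at 37 C, then loaded with calcium dye for 1 h. Compounds were preincubated 5 min at room temperature before DOI (4 nM solution) was added. Kinetic fluorescence was read for 3 min.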

[11] = molecular target: 5-hydroxytryptamine receptor 2A (Homo sapiens) (UniProt P28223); assay: 5-hydroxytryptamine receptor 2A (HTR2A) small molecule agonists, cell-based qHTS assay (AID 1963587); further: nearly all actives have a fitted effect of over 30% in size
Procedure, shortened: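 Kinetic calcium-flux fluorescence (2 min, 1 sec intervals) after compound addition in agonist mode. HTR2A-CHO cells were cultured 18 h, then dye-loaded 1 h at 37 C.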

[12] = molecular target: Muscarinic acetylcholine receptor M1 (Homo sapiens) (UniProt P11229); assay: Cholinergic receptor muscarinic 1 (CHRM1) small molecule antagonists, cell-based qHTS assay (AID 1963588); further: nearly all actives have a fitted effect of over 40% in size
Procedure, shortened: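 Compounds were tested at 15 concentrations in three independent runs. Dye-loaded CHRM1-CHO cells were exposed 5 min at room temperature before stimulation by acetylcholine added at 50nM. Intracellular calcium was read kinetically on FDSS for 3 min.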

[13] = molecular target: Muscarinic acetylcholine receptor M1 (Homo sapiens) (UniProt P11229); assay: Cholinergic receptor muscarinic 1 (CHRM1) small molecule agonists, cell-based qHTS assay (AID 1963589); further: nearly all actives have a fitted effect of over 35% in size
Procedure, shortened: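 Cells were plated and incubated 18 h at 37 C/5% CO2, loaded with calcium dye for 1 h at 37 C, then treated with compounds in DMSO. Fluorescence was recorded kinetically at 1 sec intervals.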

[14] = cAMP Responsive Elements (CRE) small molecule agonists, cell-based qHTS assay (AID 1963590)
Procedure, shortened: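 Cells carrying a CRE-driven beta-lactamase reporter (HEK 293T) are seeded, incubated overnight (18 h), and treated with test compounds for 3 h at 37 C; reporter activity is then detected with a FRET substrate after 2 h at room temperature.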

[15] = cAMP Responsive Elements (CRE) small molecule antagonists, cell-based qHTS assay (AID 1963591; active means well fitted inhibition curve with a large enough effect in the signal ratio in the repeat runs, not every such curve was filed as active; the % refers to the signal ratio)
Procedure, shortened: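 Cells (CRE-bla HEK 293T, DMEM with 10% dialyzed FBS and 25 mM HEPES) are seeded and incubated 18 h. Compounds are added with NKH477 agonist at 0.25 uM final for 3 h, then FRET substrate for 2 h.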

[16] = p53 small molecule agonists, cell-based qHTS assay with rat liver microsomes: qHTS cell viability counter screen (AID 1963580); further: nearly all actives have a fitted effect of over 45% in size
Procedure, shortened: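 Rat liver microsome (0.5 mg/mL final) and NADPH (0.5 mg/mL final) co-incubation with compounds for 16 h at 37 C on HCT-116 p53RE-bla cells; cytotoxicity taken from intracellular ATP luminescence.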

[17] = molecular target: Beta-2 adrenergic receptor (Homo sapiens) (UniProt P07550); assay: Adrenergic beta2 receptor (ADRB2) small molecule antagonists, cell-based qHTS assay (AID 1963592); further: series mostly up to about 92 µM; nearly all actives have a fitted effect of over 50% in size
Procedure, shortened: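 Assay format: CHO-ADRB2 cells, 18-20hr seeding at 37C/5% CO2, then compound plus 1nM isoproterenol agonist mix for 0.5hr RT. Homogeneous time-resolved fluorescence cAMP detection after 1hr, expressed as 665/615 nm ratio.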

[18] = molecular target: Beta-2 adrenergic receptor (Homo sapiens) (UniProt P07550); assay: Adrenergic beta2 receptor (ADRB2) small molecule agonists, cell-based qHTS assay (AID 1963593);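 further: CHO cells stably overexpressing human ADRB2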
Procedure, shortened: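 CHO cells stably over-expressing ADRB2 were plated overnight at 37C, then dosed with compounds plus a stimulation mix containing 100uM IBMX and 25uM Ro-20-1724 for 0.5hr at room temperature. cAMP was measured by HTRF competition, 1hr.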

[19] = molecular target: D(2) dopamine receptor (Homo sapiens) (UniProt P14416); assay: Dopamine D2 receptor (DRD2) small molecule agonists, cell-based qHTS assay (AID 1963594); further: nearly all actives have a fitted effect of over 35% in size
Procedure, shortened: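 cAMP accumulation in DRD2-HEK293 cells measured by HTRF after 1 h detection; compounds added 10 min before NKH477 (200nM […]) forskolin-analogue stimulation, 30 min at room temperature, with Ro20-1724 present at 0.1 mM final.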

[20] = molecular target: D(2) dopamine receptor (Homo sapiens) (UniProt P14416); assay: Dopamine D2 receptor (DRD2) small molecule antagonists, cell-based qHTS assay (AID 1963595; active means well fitted inhibition curve with a large enough effect in the signal ratio in the repeat runs, with a control signal flat; the % refers to the signal ratio)
Procedure, shortened: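 DRD2-HEK293; 0.1 mM Ro20-1724; cpd 10 min RT; NKH477 200 nM + quinpirole 12 nM, 30 min RT; HTRF cAMP (cAMP-d2/anti-cAMP cryptate), 665/620 nm ratio after 1 h.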

Sequence of 5-hydroxytryptamine receptor 2A (Homo sapiens) (P28223 whole entry, looked up): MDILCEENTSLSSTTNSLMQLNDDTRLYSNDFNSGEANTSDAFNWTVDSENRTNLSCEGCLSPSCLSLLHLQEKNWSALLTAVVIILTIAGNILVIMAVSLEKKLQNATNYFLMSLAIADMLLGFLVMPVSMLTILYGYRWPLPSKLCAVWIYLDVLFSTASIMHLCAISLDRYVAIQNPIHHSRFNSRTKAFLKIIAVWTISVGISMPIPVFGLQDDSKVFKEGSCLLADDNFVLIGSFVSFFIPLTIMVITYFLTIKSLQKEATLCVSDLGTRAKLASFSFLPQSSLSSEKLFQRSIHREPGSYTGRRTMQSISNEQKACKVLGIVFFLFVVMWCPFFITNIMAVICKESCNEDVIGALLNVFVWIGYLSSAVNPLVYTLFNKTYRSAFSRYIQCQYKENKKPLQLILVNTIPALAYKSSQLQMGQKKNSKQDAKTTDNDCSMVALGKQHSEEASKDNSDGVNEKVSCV
Sequence of Gonadotropin-releasing hormone receptor (Homo sapiens) (P30968 whole entry, looked up): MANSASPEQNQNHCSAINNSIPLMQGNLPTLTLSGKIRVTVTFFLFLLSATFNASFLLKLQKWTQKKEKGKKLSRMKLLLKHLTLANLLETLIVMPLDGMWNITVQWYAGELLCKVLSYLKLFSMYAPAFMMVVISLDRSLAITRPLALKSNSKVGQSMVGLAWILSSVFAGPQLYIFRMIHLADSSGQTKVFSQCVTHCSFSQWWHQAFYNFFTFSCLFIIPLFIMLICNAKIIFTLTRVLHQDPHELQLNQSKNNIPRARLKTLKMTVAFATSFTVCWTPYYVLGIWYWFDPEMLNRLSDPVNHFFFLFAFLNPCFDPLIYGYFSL
Sequence of Beta-2 adrenergic receptor (Homo sapiens) (P07550 whole entry, looked up): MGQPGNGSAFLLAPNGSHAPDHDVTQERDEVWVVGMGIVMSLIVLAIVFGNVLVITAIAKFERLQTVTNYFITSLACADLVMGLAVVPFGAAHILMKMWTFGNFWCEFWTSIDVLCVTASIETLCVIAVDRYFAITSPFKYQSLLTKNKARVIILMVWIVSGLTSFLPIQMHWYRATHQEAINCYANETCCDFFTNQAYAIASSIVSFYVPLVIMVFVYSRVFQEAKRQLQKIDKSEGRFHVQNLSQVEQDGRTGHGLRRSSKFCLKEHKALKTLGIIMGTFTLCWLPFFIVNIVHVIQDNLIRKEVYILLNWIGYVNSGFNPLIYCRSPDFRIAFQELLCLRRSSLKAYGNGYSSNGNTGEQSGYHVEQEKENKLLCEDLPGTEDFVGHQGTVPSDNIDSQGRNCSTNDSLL
Sequence of Muscarinic acetylcholine receptor M1 (Homo sapiens) (P11229 whole entry, looked up): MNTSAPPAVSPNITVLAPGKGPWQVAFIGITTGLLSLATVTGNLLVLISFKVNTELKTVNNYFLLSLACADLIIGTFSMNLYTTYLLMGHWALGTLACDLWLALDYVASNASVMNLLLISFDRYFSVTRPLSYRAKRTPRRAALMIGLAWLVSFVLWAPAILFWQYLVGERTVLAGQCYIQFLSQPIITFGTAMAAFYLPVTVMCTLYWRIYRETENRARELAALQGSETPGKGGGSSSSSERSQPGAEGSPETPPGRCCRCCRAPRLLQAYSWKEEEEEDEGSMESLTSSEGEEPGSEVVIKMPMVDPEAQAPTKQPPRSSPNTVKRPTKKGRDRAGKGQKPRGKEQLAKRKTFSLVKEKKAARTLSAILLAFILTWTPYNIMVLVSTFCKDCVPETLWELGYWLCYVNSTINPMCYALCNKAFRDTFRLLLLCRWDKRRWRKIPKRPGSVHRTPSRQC
Sequence of D(2) dopamine receptor (Homo sapiens) (P14416 whole entry, looked up): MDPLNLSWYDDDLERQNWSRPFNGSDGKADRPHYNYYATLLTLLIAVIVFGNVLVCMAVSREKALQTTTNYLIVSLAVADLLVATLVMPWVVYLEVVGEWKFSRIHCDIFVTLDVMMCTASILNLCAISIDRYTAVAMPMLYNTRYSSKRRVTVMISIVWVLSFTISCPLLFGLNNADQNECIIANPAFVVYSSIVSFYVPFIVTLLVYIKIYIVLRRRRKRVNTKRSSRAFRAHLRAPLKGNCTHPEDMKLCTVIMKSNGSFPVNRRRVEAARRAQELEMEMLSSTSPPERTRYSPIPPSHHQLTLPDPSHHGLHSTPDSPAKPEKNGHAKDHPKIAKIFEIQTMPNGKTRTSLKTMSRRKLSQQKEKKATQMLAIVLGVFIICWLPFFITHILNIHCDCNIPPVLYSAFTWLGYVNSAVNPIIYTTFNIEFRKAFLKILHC
Sequence of KiSS-1 receptor (Homo sapiens) (Q969F8 whole entry, looked up): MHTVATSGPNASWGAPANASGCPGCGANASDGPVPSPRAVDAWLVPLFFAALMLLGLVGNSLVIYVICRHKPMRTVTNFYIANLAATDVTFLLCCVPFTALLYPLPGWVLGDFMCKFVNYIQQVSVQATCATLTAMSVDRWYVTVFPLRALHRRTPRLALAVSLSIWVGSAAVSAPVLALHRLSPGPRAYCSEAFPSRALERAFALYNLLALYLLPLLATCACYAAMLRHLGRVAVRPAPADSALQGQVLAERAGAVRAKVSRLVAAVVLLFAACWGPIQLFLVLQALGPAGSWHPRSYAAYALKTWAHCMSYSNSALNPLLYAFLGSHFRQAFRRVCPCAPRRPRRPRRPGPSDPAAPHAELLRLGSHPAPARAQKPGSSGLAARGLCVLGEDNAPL

| Structure (SMILES) | Potency [1] | Potency [2] | Potency [3] | Potency [4] | Potency [5] | Potency [6] | Potency [7] | Potency [8] | Potency [9] | Potency [10] | Potency [11] | Potency [12] | Potency [13] | Potency [14] | Potency [15] | Potency [16] | Potency [17] | Potency [18] | Potency [19] | Potency [20] |
| --- | --- | --- | --- | --- | --- | --- | --- | --- | --- | --- | --- | --- | --- | --- | --- | --- | --- | --- | --- | --- |
| CN(C)c1ccc2nc3ccc(=[N+](C)C)cc-3sc2c1 | 54.5 µM (active) | 10.4 µM (active) and 15.4 µM (active) and 13.3 µM (active) | inactive | inactive | inactive | inactive | inactive | 8.14 µM (active) | 28.9 µM (active) | inactive | inactive | inactive | inactive | inactive | inactive | – | – | – | – | – |
| CCOC(=O)[C@H](CCc1ccccc1)N[C@@H](C)C(=O)N1Cc2ccccc2C[C@H]1C(=O)O | inactive | inactive | inactive | inactive | inactive | inactive | inactive | inactive | inactive | – | – | – | – | – | – | inactive | inactive | inactive | inactive | inactive |
| Cc1sccc1Br | inactive | inactive | inactive | inactive | inactive | inactive | inactive | inactive | inactive | inactive | inactive | inactive | inactive | inactive | inactive | – | inactive | inactive | inactive | inactive |
| CCCCCC1CCCC(=O)O1 (centres undefined) | inactive | inactive | inactive | inactive | inactive | inactive | inactive | inactive | inactive | inactive | inactive | inactive | – | inactive | inactive | inactive | inactive | – | inactive | inactive |
| CC(C)(C)CC(C)(C)c1ccc(OCCOCC[N+](C)(C)Cc2ccccc2)cc1 | 24.3 µM (active) and 10.6 µM (active) | inactive | inactive | inactive | inactive | inactive | inactive | 20.4 µM (active) and inactive | inactive | – | – | – | – | – | inactive | inactive | – | – | inactive | – |
| CC(C)CCCCOC(=O)c1ccccc1C(=O)OCCCCC(C)C | inactive | inactive | inactive | inactive | inactive | inactive | inactive | inactive | inactive | inactive | inactive | inactive | inactive | inactive | inactive | – | inactive | inactive | inactive | inactive |
| CCOC(OCC)OCC | inactive | inactive | inactive | inactive | inactive | inactive | inactive | inactive | inactive | inactive | inactive | inactive | inactive | inactive | inactive | – | inactive | inactive | inactive | inactive |
| O=S(=O)(O)c1ccccc1O | inactive | inactive | inactive | inactive | inactive | inactive | inactive | inactive | inactive | inactive | inactive | inactive | inactive | inactive | inactive | – | inactive | inactive | inactive | inactive |
| CCCCCCCC/C=C\CCCCCCCC(N)=O | inactive | inactive | inactive | inactive | inactive | inactive | inactive | inactive | inactive | – | inactive | inactive | inactive | inactive | inactive | inactive | inactive | inactive | inactive | inactive |
| CC(C)=C1CC[C@@H](C)CC1=O | inactive | inactive | inactive | inactive | inactive | inactive | inactive | inactive | inactive | inactive | – | inactive | inactive | inactive | inactive | inactive | inactive | inactive | – | inactive |
| CC1CC(OC(=O)c2ccccc2O)CC(C)(C)C1 (centres undefined) | inactive | 61.1 µM (active) | inactive | inactive | inactive | inactive | inactive | inactive | inactive | inactive | inactive | inactive | inactive | inactive | inactive | – | inactive | inactive | inactive | inactive |
| CCC(=O)OC/C=C(\C)CCC=C(C)C | inactive | inactive | inactive | inactive | inactive | inactive | inactive | inactive | – | inactive | inactive | inactive | inactive | inactive | inactive | inactive | inactive | inactive | inactive | inactive |
| CCC1CCCCC1 | inactive | inactive | inactive | inactive | inactive | inactive | inactive | inactive | inactive | inactive | inactive | inactive | – | inactive | inactive | inactive | inactive | inactive | inactive | inactive |
| CCCC[C@H]1CN(CC2CCOCC2)C(=O)OC12CCN(C1(C)CCN(C(=O)c3c(C)ncnc3C)CC1)CC2 | inactive | inactive | inactive | inactive | inactive | inactive | inactive | inactive | inactive | – | inactive | – | inactive | inactive | inactive | inactive | inactive | – | inactive | inactive |
| CCOc1ccc(N)c([N+](=O)[O-])c1 | inactive | inactive | inactive | inactive | inactive | inactive | inactive | inactive | inactive | inactive | inactive | inactive | inactive | inactive | inactive | – | inactive | inactive | inactive | inactive |
| Cn1cnc2c(F)c(Nc3ccc(Br)cc3Cl)c(C(=O)NOCCO)cc21 | inactive | inactive | inactive | inactive | inactive | inactive | inactive | inactive | inactive | inactive | inactive | inactive | inactive | inactive | inactive | – | inactive | inactive | inactive | inactive |
